# Measured values: PubChem BioAssay (NCATS)
# Inconclusive results are not listed. Entries that show only a call come without a potency. A number with no mark means an inactive call. Active and inactive are the calls of the source. The call rests on the fitted dose curve; in most records, active means well fitted activation curve with a large enough effect; inconclusive means small, poorly fitted or top-dose-only effect; inactive means no such curve, though single readings can be large or run the other way.
# Target: Rap guanine nucleotide exchange factor 4 (Homo sapiens) (UniProt Q8WZA2)
# Test: Confirmatory qHTS for agonist of cAMP-regulated guanine nucleotide exchange factor 4 (EPAC2) (AID 1645884);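 further: nucleotide exchange releases bodipy-GDP from Rap1 and this lowers its fluorescence; nearly all actives have a fitted effect of over 65% in size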
# Conditions: EPAC2 GEF activity, Rap1B-BODIPY-GDP fluorescence; series mostly up to 154 µM
# Potency means the concentration at half of the fitted maximal effect.
# Chain of Rap guanine nucleotide exchange factor 4 (Homo sapiens) (Q8WZA2 whole entry, looked up): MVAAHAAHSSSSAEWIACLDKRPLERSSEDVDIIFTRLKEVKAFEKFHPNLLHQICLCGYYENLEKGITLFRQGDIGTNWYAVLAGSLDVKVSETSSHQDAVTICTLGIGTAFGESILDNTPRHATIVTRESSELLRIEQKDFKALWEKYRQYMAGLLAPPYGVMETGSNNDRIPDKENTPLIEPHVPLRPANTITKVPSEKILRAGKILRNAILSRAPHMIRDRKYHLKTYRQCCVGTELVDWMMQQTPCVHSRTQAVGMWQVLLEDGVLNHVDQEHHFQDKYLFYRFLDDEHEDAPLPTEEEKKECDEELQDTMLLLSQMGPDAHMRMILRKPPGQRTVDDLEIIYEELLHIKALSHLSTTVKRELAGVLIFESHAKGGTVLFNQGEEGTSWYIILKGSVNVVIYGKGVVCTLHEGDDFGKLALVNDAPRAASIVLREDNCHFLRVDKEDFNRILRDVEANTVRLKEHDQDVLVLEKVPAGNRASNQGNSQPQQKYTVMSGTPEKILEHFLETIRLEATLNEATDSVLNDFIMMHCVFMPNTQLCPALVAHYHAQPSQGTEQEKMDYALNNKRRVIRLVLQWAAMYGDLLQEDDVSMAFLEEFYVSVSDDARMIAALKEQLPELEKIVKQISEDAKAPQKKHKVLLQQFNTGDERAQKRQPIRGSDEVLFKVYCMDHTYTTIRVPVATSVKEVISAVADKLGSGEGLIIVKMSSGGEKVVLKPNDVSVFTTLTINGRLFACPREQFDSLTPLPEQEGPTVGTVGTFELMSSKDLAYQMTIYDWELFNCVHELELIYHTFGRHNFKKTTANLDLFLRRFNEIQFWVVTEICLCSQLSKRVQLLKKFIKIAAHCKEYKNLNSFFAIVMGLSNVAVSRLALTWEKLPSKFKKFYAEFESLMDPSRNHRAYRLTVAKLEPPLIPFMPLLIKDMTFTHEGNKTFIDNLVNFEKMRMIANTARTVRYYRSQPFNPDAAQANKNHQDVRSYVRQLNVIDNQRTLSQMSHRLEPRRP
Structure (SMILES),Potency,activation
COc1ccc2ccccc2c1C(=O)/C=C\c1ccoc1,inactive,–
Oc1ccc(-c2c(-c3ccsc3)sc3ccccc23)cc1,–,"2.53% [at 17.1 µM, percent relative to cAMP agonist control]"
CC(C)CC1C(=O)N(Cc2cn(CCC3OCCO3)nn2)CCS(=O)(=O)N1Cc1ccc(-c2ccc(F)cc2)cc1 (configuration not stated),–,"7.64% [at 17.1 µM, percent relative to cAMP agonist control]"
CC(CCc1ccccc1)NC(=O)C1CCN(C(=O)c2sccc2-n2cccc2)CC1 (configuration not stated),inactive,–
O=C1C=C(N2CCCCC2)c2ccccc2C1=O,–,"2.92% [at 17.1 µM, percent relative to cAMP agonist control]"
COc1ccc(-n2nnnc2SCC(=O)c2ccc(O)c(O)c2)cc1,inactive,–
COC1C(CO)OC(n2c3c(Cl)cccc3c3c4c(c5c6cccc(Cl)c6[nH]c5c32)C(=O)NC4=O)C(O)C1O (configuration not stated),inactive,–
COc1ccc(-c2nn(-c3ccccc3)cc2/C=N/n2cnnc2)cc1OC,inactive,–
C#CCOCCOCCOCCNc1nc(N2CCN(C(=O)[C@H](Cc3cc4ccccc4[nH]3)n3cc([C@@H](N)Cc4ccc(O)cc4)nn3)CC2)nc(N2CCN(C(=O)[C@H](Cc3cc4ccccc4[nH]3)n3cc([C@@H](N)CC(C)C)nn3)CC2)n1,–,"-1.86% [at 17.1 µM, percent relative to cAMP agonist control]"
COc1ccc(CCNC(=O)CSc2nc3nc(C)c(Cc4ccc(C)cc4)c(C)n3n2)cc1OC,inactive,–
Cc1cccc(C(=O)Nc2cccc(C(=O)OCc3cc(=O)n4c5c(sc4n3)CCCC5)c2)c1,inactive,–
CN(C)C(CNS(=O)(=O)c1ccc(Cl)cc1)c1cccnc1 (configuration not stated),inactive,–
O=C(O)c1[nH]c2ccccc2c1C(c1cc(Cl)cc([N+](=O)[O-])c1O)c1c(C(=O)O)[nH]c2ccccc12,inactive,–
Cn1c(SCc2c(Cl)cccc2Cl)nnc1-c1ccc2nonc2c1,–,"10.1% [at 17.1 µM, percent relative to cAMP agonist control]"
COc1cc2c(cc1OC)C(c1ccccc1)N(C(=O)c1ccco1)CC2 (configuration not stated),inactive,–
NNc1nc2c(Cl)cccc2s1,inactive,–

Structure (SMILES),Potency,activation
CC1CCN(c2ccc3c(c2)S(=O)(=O)c2ccccc2C3=O)CC1,100 µM (active),–
COc1ccc(-c2n[nH]c3c2C(c2ccc(Cl)cc2Cl)NC3=O)cc1 (configuration not stated),inactive,–
COc1cc(NC(=S)NCCC(c2ccccc2)c2ccccc2)cc(OC)c1,–,"6.66% [at 17.1 µM, percent relative to cAMP agonist control]"
O=C(Cc1ccccc1Cl)Nc1ccc(S(=O)(=O)Nc2nccs2)cc1,inactive,–
Cc1ccc(S(=O)(=O)N2[C@@H](c3ccc(Br)cc3)C(C(=O)O)=CC[C@H]2c2ccc(Cl)c(Cl)c2)cc1,inactive,–
CC1CC1C(=O)OCC(=O)NNC(=O)COc1ccc(Br)cc1 (configuration not stated),–,"2.41% [at 17.1 µM, percent relative to cAMP agonist control]"
Cc1cn2c(=O)cc(COC(=O)c3ccc(NC(=O)C(C)Oc4ccccc4)cc3)nc2s1 (configuration not stated),inactive,–
Cc1ccc(OCCn2cccn2)c(C)c1,inactive,–
Cc1ccc2c(c1)c1c(c(=O)n(-c3cccc(Cl)c3)c(=O)n1C)n2C,inactive,–
Cn1c2ccccc2c2cc(/C=N/NC(=O)c3cc(O)ccc3O)ccc21,–,"-2.01% [at 17.1 µM, percent relative to cAMP agonist control]"
CCSc1nc2ccccc2c(=O)n1C1CCOC(C)(C)C1 (configuration not stated),inactive,–
Cn1c(=O)c2c(-c3ccccc3Br)n(CCc3ccccc3)cc2n(C)c1=O,inactive,–
CCCc1[nH]nc2c1C(c1cccnc1)C(C#N)=C(N)O2 (configuration not stated),–,"5.78% [at 17.1 µM, percent relative to cAMP agonist control]"
CCc1ccccc1Oc1nc(NC(C)C)nc2ccsc12,–,"7.29% [at 17.1 µM, percent relative to cAMP agonist control]"
CCCOC(=O)c1c(-c2ccccc2)c(-c2ccccc2)nn(C)c1=O,inactive,–
CCN1/C(=C/C(C)=C/c2sc3ccccc3[n+]2CC)Sc2ccccc21,–,"8.04% [at 17.1 µM, percent relative to cAMP agonist control]"
